Inconclusive results are not listed. The source made the active and inactive calls. Unless noted, calls come from the whole dose curve; as a rule, active = well fitted curve in the direction sought with a large enough effect in the repeat runs; inconclusive = weak or mixed curves; inactive = no such curve, though single readings can be large; an effect the other way counts as inactive or inconclusive.
Columns and labels:
[1] = A CellTox Green Cytotoxicity Assay to monitor cytotoxicity in HepG2 cells - 8 hour (AID 1224890); note: nearly all actives have a fitted effect of over 45% in size
Outline: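 HepG2 cells were seeded together with the CellTox Green dye at 600 cells/well, left 5 h at 37 C/5% CO2, then given compounds in DMSO. Fluorescence from dye bound to dead-cell DNA was read repeatedly over 40 h of treatment at 37 C.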

[2] = qHTS assay to identify small molecule antagonists of the estrogen receptor alpha (ER-alpha) signaling pathway using the BG1 cell line in the presence of 0.1 nM 17-beta-estradiol - cell viability counter screen (AID 1259241); note: nearly all actives have a fitted effect of over 40% in size
Outline: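 The cell line endogenously expresses full-length ER-alpha and carries four EREs driving luciferase. Cells are cultured 5 days hormone-free, treated 22 hr with compounds and 0.1 nM estradiol, then viability is read by fluorescence.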

[3] = qHTS assay to identify small molecule antagonists of the androgen receptor (AR) signaling pathway using the MDA cell line in the presence of 0.5 nM R1881 - cell viability counter screen (AID 1259242); note: nearly all actives have a fitted effect of over 45% in size
Outline: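 MDA-kb2 cells (human breast carcinoma, stably carrying MMTV-luciferase reporter) were exposed to compounds with 0.5 nM R1881 (final) for 16 hr at 37C, 0% CO2; viability then read as live-cell protease fluorescence (CellTiter-Fluor, 30 min) in the same wells.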

[4] = target: Estrogen receptor (Homo sapiens) (UniProt P03372); assay: qHTS assay to identify small molecule antagonists of the estrogen receptor alpha (ER-alpha) signaling pathway using the BG1 cell line in the presence of 0.1 nM 17-beta-estradiol (AID 1259244); note: nearly all actives have a fitted effect of over 50% in size; note: potency is the fitted concentration of half-maximal effect
Estrogen receptor (Homo sapiens), sequence (P03372 whole entry, looked up): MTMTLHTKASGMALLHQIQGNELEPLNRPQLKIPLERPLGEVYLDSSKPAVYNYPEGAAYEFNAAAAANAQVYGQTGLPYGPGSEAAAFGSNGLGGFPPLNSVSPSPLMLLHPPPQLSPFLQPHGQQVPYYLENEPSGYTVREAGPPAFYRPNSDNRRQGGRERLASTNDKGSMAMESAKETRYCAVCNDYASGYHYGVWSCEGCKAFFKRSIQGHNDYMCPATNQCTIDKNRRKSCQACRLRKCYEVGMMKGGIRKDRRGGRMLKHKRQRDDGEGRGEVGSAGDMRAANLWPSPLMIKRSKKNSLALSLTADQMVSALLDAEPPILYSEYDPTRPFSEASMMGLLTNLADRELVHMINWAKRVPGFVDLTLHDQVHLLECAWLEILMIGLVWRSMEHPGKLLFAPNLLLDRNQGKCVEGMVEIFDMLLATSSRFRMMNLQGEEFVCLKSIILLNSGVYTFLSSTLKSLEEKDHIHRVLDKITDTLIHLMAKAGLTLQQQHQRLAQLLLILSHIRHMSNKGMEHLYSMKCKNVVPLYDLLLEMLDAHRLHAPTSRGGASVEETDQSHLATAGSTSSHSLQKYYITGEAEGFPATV
Outline: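 VM7Luc4E2 cells (endogenous full-length ER-alpha, stable 4xERE-luciferase) were grown 5 days in phenol red-free medium with charcoal-stripped FBS, then exposed 22 h at 37C to compounds plus 0.1 nM (final) 17beta-estradiol; ONE-Glo luminescence read-out.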

[5] = qHTS assay to identify small molecule HDAC inhibitors (AID 1259364); note: top concentration of the series differs between compounds; nearly all actives have a fitted effect of over 45% in size
Outline: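 Wild-type HCT-116 cells were plated overnight, exposed to compounds for 2 h at 37 °C, then given HDAC-Glo class I/II luminogenic reagent for 30 min at room temperature before luminescence was read.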

[6] = qHTS assay to identify small molecule HDAC inhibitors - cell viability counter screen (AID 1259365); note: series mostly up to about 92 µM; nearly all actives have a fitted effect of over 50% in size
Outline: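 Viability readout: CellTiter-Glo luminescence. Wild-type HCT-116 cells, 2hr compound treatment following overnight attachment at 37 C.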

[7] = qHTS assay to identify small molecule agonists of the sonic hedgehog signaling (Shh) pathway - cell viability counter screen (AID 1259366); note: nearly all actives have a fitted effect of over 50% in size
Outline: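 Viability measured fluorometrically (CellTiter-Fluor, 1hr, 37C) in 3T3 Gli1-Luc reporter cells after 23hr compound exposure within a 24hr incubation at 37C/5% CO2.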

[8] = qHTS assay to identify small molecule antagonists of the sonic hedgehog signaling (Shh) pathway - cell viability counter screen (AID 1259367); note: nearly all actives have a fitted effect of over 55% in size
Outline: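 Seed 3T3 Gli1-Luc cells at 2,000 per well; incubate 4 hr; add compound in DMSO, then conditioned medium; incubate at 37C with 5% CO2; add CellTiter-Fluor after 23 hr; read fluorescence 1 hr later.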

[9] = qHTS assay to identify small molecule phospholipidosis (PLD) inducers (AID 1259344; active = well fitted curve in the direction sought with a large enough effect; an effect the other way counts as inactive or inconclusive)
Outline: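 Quantitative HTS in HepG2: compound plus LipidTOX Red dye for 24 h, paraformaldehyde fixation with Hoechst 33342, widefield high-content imaging; amiodarone as positive and DMSO as negative control.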

Measured: Potency

CCC(=O)OC/C=C/c1ccccc1
not listed: [9]
inactive: all other assays above

CCn1nc(C)c2c1C(=O)NCC(c1ccc(O)cc1)=N2
not listed: [9]
inactive: all other assays above

O=C(O)c1cccnc1C(=O)O
not listed: [9]
inactive: all other assays above

CC(C)CCCCCCOC(=O)CCCCC(=O)OCCCCCCC(C)C
not listed: [9]
inactive: all other assays above

Oc1cc(O)c(Cl)cc1Cl
not listed: [7] | [8] | [9]
inactive: all other assays above

CC(C)c1nnc2ccc(-c3ocnc3-c3cc(F)ccc3F)cn12
active: [4] 30.6 µM
not listed: [9]
inactive: all other assays above

C=CC(C)(O)CCCC(C)CCCC(C)CCCC(C)C (stereo unspecified)
not listed: [9]
inactive: all other assays above

CC(Cl)C(Cl)Cl (stereo unspecified)
not listed: [9]
inactive: all other assays above

ON(Cc1ccccc1)Cc1ccccc1
not listed: [9]
inactive: all other assays above

C/C=C/C=C/CCCCCCCO
not listed: [7] | [8] | [9]
inactive: all other assays above

CCCCCCCCCOC(C)=O
not listed: [8] | [9]
inactive: all other assays above

CCc1c2c(nc3ccc(OC(=O)N4CCC(N5CCCCC5)CC4)cc13)-c1cc3c(c(=O)n1C2)COC(=O)[C@]3(O)CC
active: [4] 23.7 µM
not listed: [7]
inactive: all other assays above

CCCCOC(=O)CCS
active: [4] 27.3 µM
not listed: [9]
inactive: all other assays above

CCCCCCCCCCCC[N+](C)(C)CCCS(=O)(=O)[O-]
not listed: [7] | [9]
inactive: all other assays above

— PubChem BioAssay (Tox21)
